{"source": "paper PMC4336329", "about": "(PLoS ONE, 2015)", "note": "Among all 310,000 compounds or so, about 14,000 (4.5%) showed an effect of 50% or more. Effects have a minus sign here. This excerpt belongs to a sample that is enriched for strong results.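 Also: peak tail current of the secondary pulse compared with the same well before compound.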"}
{"target": "human ether-à-go-go-related gene (hERG) potassium channel (human, UniProt Q12809)", "sequence (Q12809 whole entry, looked up)": "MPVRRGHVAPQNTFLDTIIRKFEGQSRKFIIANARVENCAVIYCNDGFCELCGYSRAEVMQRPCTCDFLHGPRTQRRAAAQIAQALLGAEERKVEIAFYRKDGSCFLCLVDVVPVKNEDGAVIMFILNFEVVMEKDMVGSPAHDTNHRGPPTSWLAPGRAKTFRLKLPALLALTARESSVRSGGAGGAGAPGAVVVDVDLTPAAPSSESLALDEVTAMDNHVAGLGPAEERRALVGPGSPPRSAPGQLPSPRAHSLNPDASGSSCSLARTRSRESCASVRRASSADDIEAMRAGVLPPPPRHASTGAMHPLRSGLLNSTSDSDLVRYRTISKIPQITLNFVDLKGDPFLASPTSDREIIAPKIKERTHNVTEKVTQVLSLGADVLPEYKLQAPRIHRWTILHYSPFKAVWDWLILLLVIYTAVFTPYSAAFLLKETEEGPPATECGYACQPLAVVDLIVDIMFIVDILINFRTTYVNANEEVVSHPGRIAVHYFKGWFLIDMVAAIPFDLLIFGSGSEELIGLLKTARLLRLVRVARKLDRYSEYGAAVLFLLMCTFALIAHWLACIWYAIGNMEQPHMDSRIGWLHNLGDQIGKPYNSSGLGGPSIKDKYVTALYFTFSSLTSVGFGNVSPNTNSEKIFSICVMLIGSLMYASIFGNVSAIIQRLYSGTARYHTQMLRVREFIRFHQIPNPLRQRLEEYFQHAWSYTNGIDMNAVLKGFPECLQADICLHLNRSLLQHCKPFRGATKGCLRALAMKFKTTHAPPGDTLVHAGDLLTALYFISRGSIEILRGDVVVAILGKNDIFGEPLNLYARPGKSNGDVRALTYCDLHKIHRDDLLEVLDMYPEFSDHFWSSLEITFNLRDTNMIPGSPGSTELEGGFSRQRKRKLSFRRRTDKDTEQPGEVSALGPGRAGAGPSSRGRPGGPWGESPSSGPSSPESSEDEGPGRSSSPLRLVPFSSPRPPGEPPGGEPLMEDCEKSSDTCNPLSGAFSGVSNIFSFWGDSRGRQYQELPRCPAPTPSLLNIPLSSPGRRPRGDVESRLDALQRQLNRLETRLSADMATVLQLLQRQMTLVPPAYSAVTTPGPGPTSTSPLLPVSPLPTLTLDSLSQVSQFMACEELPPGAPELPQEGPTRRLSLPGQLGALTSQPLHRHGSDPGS", "assay": "primary screen, population patch clamp on CHO cells stably expressing hERG; higher = less effect of the substance", "units": {"hERG current change (%, negative = inhibition) at 10uM": "%"}}
{"smiles": "Cc1cccc(NC(=S)NNC(=O)c2csc(C(C)C)c2)c1", "hERG current change (%, negative = inhibition) at 10uM": 2.52}
{"smiles": "O=C(CN(Cc1ccccc1)C(=O)c1ccco1)NCc1ccc(F)cc1", "hERG current change (%, negative = inhibition) at 10uM": -31.6}
{"smiles": "CC(=O)NCCC(=O)N1CCc2c([nH]c3ccccc23)C1c1cccc(Cl)c1", "note": "(stereo not shown)", "hERG current change (%, negative = inhibition) at 10uM": -24.2}
{"smiles": "O=C(Oc1coc(CSc2ncccn2)cc1=O)c1ccccc1[N+](=O)[O-]", "hERG current change (%, negative = inhibition) at 10uM": 14.4}
{"smiles": "Cc1ccccc1CN1C[C@@H]2C[C@@H](c3cn[nH]c3-c3ccc(F)cc3)N3CCC[C@@]23C1=O", "hERG current change (%, negative = inhibition) at 10uM": -52.2}
{"smiles": "O=C(CSc1ncnc2c1cnn2-c1ccccc1Cl)N1CCN(C(=O)c2ccco2)CC1", "hERG current change (%, negative = inhibition) at 10uM": -65.7}
{"smiles": "CCc1ccc(-c2cc(C(=O)O)c3ccccc3n2)s1", "hERG current change (%, negative = inhibition) at 10uM": 16.9}
{"smiles": "COc1cc2c(c(OC)c1OC)-c1ccc(O)c(=O)cc1C(NC(C)=O)CC2", "note": "(stereo not shown)", "hERG current change (%, negative = inhibition) at 10uM": 13.7}
{"smiles": "O=c1[nH]c(=O)n(C2CCCCC2)c(O)c1/C=N/N1CCCCC1c1cccnc1", "note": "(stereo not shown)", "hERG current change (%, negative = inhibition) at 10uM": -13.6}
{"smiles": "O=C(N/C(=C\\c1ccco1)C(=O)N1CCCC1)c1ccccc1", "hERG current change (%, negative = inhibition) at 10uM": 1.23}
{"smiles": "COc1ccc([C@H]2CC(=O)C=C(c3cccc4c3Oc3ccccc3S4)C2)cc1", "hERG current change (%, negative = inhibition) at 10uM": -28.4}
{"smiles": "Cc1c(C(=O)NNC(=O)c2ccccc2O)oc2ccc(Br)cc12", "hERG current change (%, negative = inhibition) at 10uM": 8.46}
{"smiles": "CCOc1ccc(C(=O)OCC(=O)NC(C)C)cc1", "hERG current change (%, negative = inhibition) at 10uM": 22.3}
{"smiles": "COc1coc(C(O)CN)cc1=O", "note": "(stereo not shown)", "hERG current change (%, negative = inhibition) at 10uM": 4.57}
{"smiles": "Br.N=c1n(CCN2CCCCC2)c2ccccc2n1CC(=O)c1ccc(Cl)c(Cl)c1", "hERG current change (%, negative = inhibition) at 10uM": -72.6}
{"smiles": "COc1ccc(C2C(C#N)=C(N)Oc3n[nH]c(C)c32)cc1Cn1cc([N+](=O)[O-])cn1", "note": "(stereo not shown)", "hERG current change (%, negative = inhibition) at 10uM": -14}
{"smiles": "CN(C)S(=O)(=O)c1cccc(-c2csc(=Nc3ccccc3)n2CCCN2CCOCC2)c1", "hERG current change (%, negative = inhibition) at 10uM": -26.5}
{"smiles": "C=CCNC(=O)NC(=S)c1ccccc1", "hERG current change (%, negative = inhibition) at 10uM": -4.57}
{"smiles": "Cc1nc(NS(=O)(=O)c2ccccc2)sc1C(=O)N/N=C/c1ccccc1", "hERG current change (%, negative = inhibition) at 10uM": -2}
{"smiles": "COc1cccc(CC(=O)N2CCCC(CO)(Cc3ccc(F)cc3F)C2)c1", "note": "(stereo not shown)", "hERG current change (%, negative = inhibition) at 10uM": -0.432}
{"smiles": "O=C(NCC1CC1)c1onc(CSc2ccc(F)cc2)c1C(=O)NCC1CC1", "hERG current change (%, negative = inhibition) at 10uM": -51.6}
{"smiles": "Cc1ccc(C)c(OCCC(=O)NCCc2ccc(Cl)cc2)c1", "hERG current change (%, negative = inhibition) at 10uM": 21.6}
{"smiles": "O=C(NC1CCCCC1)C1CCN(c2nccs2)CC1", "hERG current change (%, negative = inhibition) at 10uM": 4.43}
{"smiles": "N#CCCN(CCC#N)C(=O)C1c2ccccc2Oc2ccccc21", "hERG current change (%, negative = inhibition) at 10uM": 14.4}
{"smiles": "CC1(c2ccccc2)NC(=O)N(CC(=O)N2CCOCC2)C1=O", "note": "(stereo not shown)", "hERG current change (%, negative = inhibition) at 10uM": 3.77}
{"smiles": "CSc1ccccc1C(=O)C1CCCN(Cc2cnn(-c3ccccc3)c2)C1", "note": "(stereo not shown)", "hERG current change (%, negative = inhibition) at 10uM": -67.4}
{"smiles": "CCCCCCCNC(=O)C1(CC2CC(c3cccc(Br)c3)=NO2)CCN(C(=O)OC(C)(C)C)CC1", "note": "(stereo not shown)", "hERG current change (%, negative = inhibition) at 10uM": 3.88}
{"smiles": "CCCCCCn1cc(C(=O)OCC)c(=O)c2cc(F)c(F)cc21", "hERG current change (%, negative = inhibition) at 10uM": -52.6}
{"smiles": "CCn1cc(C(=O)O)c(=O)c2cc3c(cc21)OCO3", "hERG current change (%, negative = inhibition) at 10uM": 20.5}
{"smiles": "COc1ccc(-c2nc(C#N)c(NCCCN3CCOCC3)o2)cc1", "hERG current change (%, negative = inhibition) at 10uM": -13}
{"smiles": "CC1CCN(C(=O)CC(NC(=O)c2ccccc2Cl)c2ccccc2)CC1", "note": "(stereo not shown)", "hERG current change (%, negative = inhibition) at 10uM": -15.7}
{"smiles": "COc1ccc(NC(=O)CNS(=O)(=O)c2ccccc2)cc1Cl", "hERG current change (%, negative = inhibition) at 10uM": 4.28}
{"smiles": "O=C1NC(=O)C(CCc2ccncc2)(Cc2ccc(OCc3ccccc3)cc2)C(=O)N1", "hERG current change (%, negative = inhibition) at 10uM": 11.8}
{"smiles": "CCOC(=O)c1ccc(NC(=S)N(CCCN2CCN(CC)CC2)Cc2cccs2)cc1", "hERG current change (%, negative = inhibition) at 10uM": -69.1}
{"smiles": "CCC(=O)Nc1ccc(N/C(N)=N/c2nc(C)cc(C)n2)cc1", "hERG current change (%, negative = inhibition) at 10uM": -4.25}
{"smiles": "CC1CCCCN1c1ncnc2ccccc12.Cl", "note": "(stereo not shown)", "hERG current change (%, negative = inhibition) at 10uM": -7.46}
{"smiles": "CC(C)(C)C(=O)NC(=S)Nc1ccccc1C(=O)NC1CCCCC1", "hERG current change (%, negative = inhibition) at 10uM": -18}
{"smiles": "O=C(O)CN1C(=O)/C(=C\\c2cc(Br)ccc2OCc2ccc(Cl)cc2)SC1=S", "hERG current change (%, negative = inhibition) at 10uM": 15.2}
{"smiles": "O=C(CCN1C(=O)/C(=C/c2ccccc2F)SC1=S)NC1C=CS(=O)(=O)C1", "note": "(stereo not shown)", "hERG current change (%, negative = inhibition) at 10uM": 15.3}
{"smiles": "COc1ccc(S(=O)(=O)N2CCOC2CNC(=O)C(=O)NCCCN2CCOCC2)cc1OC", "note": "(stereo not shown)", "hERG current change (%, negative = inhibition) at 10uM": 8.41}
{"smiles": "Cc1ccc(C(=O)NCc2ccncc2)cc1S(=O)(=O)N1CCCCC1", "hERG current change (%, negative = inhibition) at 10uM": -30.5}
{"smiles": "CCn1c(CSc2nncn2-c2ccc(OC)cc2)nc2cc(S(=O)(=O)N(C)C)ccc21", "hERG current change (%, negative = inhibition) at 10uM": -14.5}
{"smiles": "CC(C)(C)NC(=O)C(Cc1ccccc1)NS(=O)(=O)c1cccc2nsnc12", "note": "(stereo not shown)", "hERG current change (%, negative = inhibition) at 10uM": -1.39}
{"smiles": "COc1ccc(OC)c(CCNC(=O)c2ccc3c(=O)[nH]c4c(C(=O)NC(C)C)sc(=S)n4c3c2)c1", "hERG current change (%, negative = inhibition) at 10uM": 21.2}
{"smiles": "O=C([O-])/C=C1\\CCCc2ccccc2C1O.[Na+]", "note": "(stereo not shown)", "hERG current change (%, negative = inhibition) at 10uM": 18.4}
{"smiles": "Cc1cccc(C)c1NC(=O)CSc1nnc(-c2ccco2)n1N", "hERG current change (%, negative = inhibition) at 10uM": -4.1}
{"smiles": "CCc1nc2c3cnn(-c4cc(Cl)ccc4C)c3ncn2n1", "hERG current change (%, negative = inhibition) at 10uM": 5.24}
{"smiles": "COc1ccc(-c2cc(C)no2)cc1S(=O)(=O)N1CCCN(Cc2ccc(F)cc2)C1", "hERG current change (%, negative = inhibition) at 10uM": -16.9}
{"smiles": "CCCNC(=S)Nc1ccc(Cl)cc1C", "hERG current change (%, negative = inhibition) at 10uM": 1.16}
{"smiles": "Cc1ccsc1C(=O)C1CCCN(Cc2ccc(O)cc2)C1", "note": "(stereo not shown)", "hERG current change (%, negative = inhibition) at 10uM": -22.9}
{"smiles": "CC1CCCN(Cc2nc3c(c(=O)n(C)c(=O)n3C)n2CC(=O)c2ccccc2)C1", "note": "(stereo not shown)", "hERG current change (%, negative = inhibition) at 10uM": -8.71}
{"smiles": "CCOC(=O)C1(CC2CC2)CCN(Cc2cn[nH]c2-c2cccc(F)c2)CC1", "hERG current change (%, negative = inhibition) at 10uM": -91.6}
{"smiles": "NC(=O)NC(=O)CN1C(=O)NC(c2ccccc2)(c2ccccc2)C1=O", "hERG current change (%, negative = inhibition) at 10uM": 4.8}
{"smiles": "COc1ccc(C(=O)N/C(=C/c2cccs2)C(=O)NN)cc1OC", "hERG current change (%, negative = inhibition) at 10uM": 13.7}
{"smiles": "O=c1c2ccccc2c(C=NCCc2ccccc2)c(O)n1Cc1ccccc1", "hERG current change (%, negative = inhibition) at 10uM": -5.61}
{"smiles": "O=[N+]([O-])c1ccc(N(CC(O)CN2CCCCC2)S(=O)(=O)c2ccccc2)cc1", "note": "(stereo not shown)", "hERG current change (%, negative = inhibition) at 10uM": -74}
{"smiles": "Cc1ccccc1CN1CCC(N2CCC(C(=O)NCC3CCCO3)CC2)CC1", "note": "(stereo not shown)", "hERG current change (%, negative = inhibition) at 10uM": -1.07}
{"smiles": "COc1ccc(N2CCN(C(=O)CN3CCN(C(c4ccccc4)c4ccccc4)CC3)CC2)cc1.Cl", "hERG current change (%, negative = inhibition) at 10uM": -46}
